The values that follow come from PubChem BioAssay (Tox21).

Inconclusive results are not listed. The source made the active and inactive calls. The call rests on the fitted dose curve; in most records, active means well fitted cell-killing curve with a large enough effect in the repeat runs; inconclusive means weak or mixed curves; inactive means no such curve, though single readings can be large or run the other way.

A short description of this assay: qHTS assay to identify small molecule antagonists of the androgen receptor (AR) signaling pathway - cell viability counter screen (AID 743033; further: nearly all actives have a fitted effect of over 45% in size). As to conditions: AR-bla HEK293 viability, CellTiter-Glo luminescence, 16 h; series mostly up to 58.5 µM. (In general: qHTS replaces the single test concentration by a dilution series.)
Take `CC(C)NCC(O)c1ccc2ccccc2c1` (stereo not given): the outcome was inactive.
In the case of `O/N=C/C=N/O` it was “inactive”.
In the case of `C=CCOC(=O)CCCCCC` it was “inactive”; in that of `CC1CCc2c(N3CCC(O)CC3)c(F)cc3c(=O)c(C(=O)O)cn1c23` (stereo not given), “inactive”; in that of `Nc1nc(-c2ccccc2)c(Br)c(=O)[nH]1`, “inactive”.
In the case of `CCCCCC/C=C/C(=O)OC` it was “inactive”; in that of `CCCCOC(=O)[C@H](C)O`, “inactive”.
For the compound `CCCCCCC1(C)CCC(=O)O1` (stereo not given), the result was inactive.
In the case of `Cc1ccccc1C(N)=O` it was “inactive”; in that of `CC(C)COC(=O)c1ccccc1`, “inactive”; in that of `CCCCCC(C)O` (stereo not given), “inactive”.
In the case of `Cc1ccc(N)cc1S(=O)(=O)O` it was “inactive”.
In the case of `OCC(O)CN1CCN(c2ccccc2)CC1` (stereo not given) it was “inactive”; in that of `CC(C)=CCC/C(C)=C/COC=O`, “inactive”; in that of `CC(=O)CCc1ccc(OC(C)=O)cc1`, “inactive”.
As to `CO[Si](CCCn1c(=O)n(CCC[Si](OC)(OC)OC)c(=O)n(CCC[Si](OC)(OC)OC)c1=O)(OC)OC`, the compound was called inactive.
For `CC(=O)Nc1ccc(OC(=O)c2ccccc2OC(C)=O)cc1`, the compound was classed as inactive.
In the case of `CC/C=C\CCOC(=O)c1ccccc1O` it was “inactive”; in that of `CC(O)COC(C)(C)C` (stereo not given), “inactive”.
In the case of `CC(Oc1cc(Cl)ccc1Cl)C(=O)O` (stereo not given) it was “inactive”.
